Structures are written as SMILES. The panel holds about 83,000 compounds, 20% with a hit somewhere; the sample as a whole holds those more often.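 Results are percent growth after 48 hours of single-concentration exposure. 100 means growth as in untreated cells, lower positive values show inhibition; negative values down to -100 show cell death.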 Unmarked numbers belong to inactive results. Calls of active or inactive are those of the source. How the source made its calls: active means growth percent below 10; inactive means the rest.

Some test systems named below: HCT-15 colon; HT29 colon; SNB-75 CNS; SNB-19 CNS; U251 CNS; PC-3 prostate; SK-MEL-5 melanoma; UACC-62 melanoma; LOX IMVI melanoma; SK-MEL-28 melanoma.
Common to all, as to assay: NCI-60 one-dose screen, 48 h (100 = growth as untreated, 0 = no growth, -100 = all killed)
Common to all, as to conditions: 10 µM unless noted

With `CCOC(=O)c1sc2ccc(NCc3nc[nH]c3C)cc2c1NC(=O)c1cc(OC)c(OC)c(OC)c1`, the growth was 92.7% in the experiment with HCT-15 colon; 88.9% in the experiment with HT29 colon; 92.8% with SNB-75 CNS; 93% with SNB-19 CNS; 92.3% in the experiment with U251 CNS; 85% in the experiment with PC-3 prostate. Moreover, the growth is 96.9% in the experiment with SK-MEL-5 melanoma, 92.9% with UACC-62 melanoma, 67.9% in the experiment with LOX IMVI melanoma and 83% in the experiment with SK-MEL-28 melanoma.
In the case of `CCOc1cccnc1/C=N/NC(N)=S`, the growth in the experiment on HCT-15 colon is 40.2%; with HT29 colon, 56.7%; in the experiment on SNB-75 CNS, 68.7%; in the experiment on SNB-19 CNS, 69.4%; in the experiment on U251 CNS, 36.1%; in the experiment on PC-3 prostate it was 37.3%. Also, the growth is 55.4% in the experiment on SK-MEL-5 melanoma, 50.6% with UACC-62 melanoma, 35.9% with LOX IMVI melanoma and 76.1% in the experiment on SK-MEL-28 melanoma.
With `COc1cc(C2CC(c3ccc(Nc4nc(Nc5ccc(F)cc5)nc(Nc5ccc(Cl)cc5)n4)cc3)=NN2C(C)=O)cc(OC)c1OC` (stereo not given), the growth with HCT-15 colon was 65.7%; in the experiment with HT29 colon, 46.3%; in the experiment on SNB-75 CNS it was 54.7%; in the experiment on SNB-19 CNS it was 74.5%; in the experiment on U251 CNS, 62.6%; in the experiment on PC-3 prostate it was 32.6%. Further, the growth in the experiment with SK-MEL-5 melanoma is 60.1%; with UACC-62 melanoma, 62%; in the experiment on LOX IMVI melanoma, 82.8%; in the experiment on SK-MEL-28 melanoma, 88.7%.
Regarding `c1ccc2c(c1)nc(-n1ccnc1)c1nc3ccccc3n12`, the growth is 82.7% in the experiment with HCT-15 colon; 74% in the experiment on HT29 colon; 70% in the experiment on SNB-75 CNS; 42.8% in the experiment on SNB-19 CNS; 61.5% in the experiment on U251 CNS; 68% in the experiment with PC-3 prostate. In addition, the growth is 68.9% in the experiment with SK-MEL-5 melanoma, 72% in the experiment on UACC-62 melanoma, 71% in the experiment on LOX IMVI melanoma and 82.5% in the experiment on SK-MEL-28 melanoma.
Take `O=C1CSC(c2ccccc2O)N1c1nnc(Cn2cnnc2)o1` (stereo not given): the growth in the experiment on HCT-15 colon is 66.2%; in the experiment with HT29 colon it was 99.1%; with SNB-75 CNS, 66.8%; in the experiment on SNB-19 CNS, 90.4%; with U251 CNS it was 79.7%; in the experiment on PC-3 prostate, 79.4%. Further, the growth in the experiment with SK-MEL-5 melanoma is 95.1%; with UACC-62 melanoma, 90.8%; with LOX IMVI melanoma it was 78.5%; in the experiment with SK-MEL-28 melanoma, 102%.
In the case of `C=CCOc1cccc(/C=C2\SC(=Nc3ccc(O)cc3)NC2=O)c1`, the growth in the experiment with HCT-15 colon was 10.1%; in the experiment on HT29 colon it was 11.7%; in the experiment on SNB-75 CNS, -18.6% (active); in the experiment with SNB-19 CNS, 30.9%; in the experiment with U251 CNS, 13.1%; with PC-3 prostate, 13.9%. Moreover, the growth in the experiment on SK-MEL-5 melanoma was -39% (active); in the experiment with UACC-62 melanoma it was 34.7%; with LOX IMVI melanoma, 8.94% (active); in the experiment on SK-MEL-28 melanoma, 69.7%.
Take `N#Cc1c(N)nc2c(nnn2-c2cccc(Br)c2)c1N`: the growth was 104% with HCT-15 colon; 102% in the experiment with HT29 colon; 97.6% with SNB-75 CNS; 95.9% in the experiment on SNB-19 CNS; 93% with U251 CNS; 91.6% with PC-3 prostate. The growth in the experiment on SK-MEL-5 melanoma was 96.4%; in the experiment on UACC-62 melanoma it was 95.6%; with LOX IMVI melanoma, 102%; with SK-MEL-28 melanoma, 117%.
For the molecule `COc1cc(NC(=O)c2cccc(-c3cc(=O)c4c(OC)c(OC)c(OC)cc4o3)c2)cc(OC)c1OC`, the growth with HCT-15 colon was 40.7%; with HT29 colon, 31.1%; with SNB-75 CNS, 74.7%; in the experiment on SNB-19 CNS, 56.3%; with U251 CNS, 44.9%; in the experiment with PC-3 prostate, 52.4%. Further, the growth is 8.34% (active) with SK-MEL-5 melanoma, 50.5% in the experiment with UACC-62 melanoma, 24.4% in the experiment with LOX IMVI melanoma and 63.5% with SK-MEL-28 melanoma.
Consider `Nc1ccc(CCCCc2ccccc2)c(Cl)c1`, for which the growth with HCT-15 colon was 89%; in the experiment on HT29 colon, 96.3%; in the experiment with SNB-75 CNS it was 75.2%; in the experiment with SNB-19 CNS it was 94.6%; with U251 CNS, 77.7%; in the experiment with PC-3 prostate, 90.1%. The growth is 96.4% in the experiment on SK-MEL-5 melanoma, 93.4% with UACC-62 melanoma, 99.2% in the experiment on LOX IMVI melanoma and 98.8% in the experiment with SK-MEL-28 melanoma.
With `CN=C1C=CC(=C(c2ccc(N(C)C)cc2)c2ccc(N(C)C)cc2)C=C1`, the growth with HCT-15 colon was 7.06% (active); with HT29 colon, -37.2% (active); with SNB-75 CNS, -26.7% (active); with SNB-19 CNS, 3.16% (active); with U251 CNS, -57.5% (active); with PC-3 prostate, 2.74% (active). Further, the growth is -98.5% (active) with SK-MEL-5 melanoma, -50.2% (active) in the experiment with UACC-62 melanoma, -59.3% (active) in the experiment with LOX IMVI melanoma and -44.9% (active) in the experiment on SK-MEL-28 melanoma.
Take `CCO/C=N/C1=C(C#N)C(c2ccc(OC)cc2)c2c(c3ccccc3n(C)c2=O)O1` (stereo not given): the growth was 103% in the experiment with HCT-15 colon; 104% with HT29 colon; 78.1% with SNB-75 CNS; 101% with SNB-19 CNS; 103% in the experiment with U251 CNS; 98.4% in the experiment with PC-3 prostate. The growth was 102% in the experiment with SK-MEL-5 melanoma, 98.7% in the experiment on UACC-62 melanoma, 99.1% in the experiment on LOX IMVI melanoma and 110% with SK-MEL-28 melanoma.
Consider `O=C(Nc1ccccc1)c1sc(-c2cccc(C(F)(F)F)c2)cc1O`, for which the growth is 69.5% in the experiment with HCT-15 colon; 93.7% in the experiment with HT29 colon; 78.5% with SNB-75 CNS; 69.6% in the experiment on SNB-19 CNS; 51.6% in the experiment with U251 CNS; 81% in the experiment on PC-3 prostate. The growth with SK-MEL-5 melanoma was 18.4%; with UACC-62 melanoma, 23.3%; in the experiment on LOX IMVI melanoma, 86.4%; in the experiment with SK-MEL-28 melanoma, 53%.
Regarding `O=C(/C=C/C12c3ccccc3C(c3ccccc31)C1C(=O)N(c3ccc(Cl)cc3)C(=O)C12)c1ccccn1` (stereo not given), the growth in the experiment with HCT-15 colon was -35% (active); in the experiment with HT29 colon, 1.52% (active); with SNB-75 CNS, -18.7% (active); in the experiment with SNB-19 CNS it was -71.9% (active); in the experiment on U251 CNS it was -48.3% (active); in the experiment on PC-3 prostate, -19.8% (active). For the same molecule, the growth in the experiment on SK-MEL-5 melanoma was -83.5% (active); in the experiment on UACC-62 melanoma, -44.6% (active); with LOX IMVI melanoma, -89.4% (active); with SK-MEL-28 melanoma, -12.4% (active).
Take `COc1cc2c(=O)n(CCCn3ccnc3)c3c4cc5c(cc4ccc3c2cc1OC)OCO5`: the growth was 10.1% in the experiment on HCT-15 colon; -24% (active) in the experiment with HT29 colon; 1.74% (active) in the experiment on SNB-75 CNS; 19.3% in the experiment on SNB-19 CNS; -2.14% (active) in the experiment on U251 CNS; 11.6% in the experiment on PC-3 prostate. The growth with SK-MEL-5 melanoma is -75.9% (active); in the experiment with UACC-62 melanoma it was -50.9% (active); with LOX IMVI melanoma, -62.4% (active); in the experiment with SK-MEL-28 melanoma, 40.1%.

(Values after PubChem BioAssay (NCI).)
